The full ranking holds about 140,000 sequences; the median of “enrichment ratio after two sorts for PhoP signalling” is about 0, and the highest 2% start at about 11. Many of the other results were omitted from the sample, so the highest values are more common in it than they were.

The chains are these.
B1: PhoQ; a variant is named by its letters at X, in order, P23837 (parent)
chain: MKKLLRLFFPLSLRVRFLLATAAVVLVLSLAYGMVALIGYSVSFDKTTFRLLRGESNLFYTLAKWENNKLHVELPENIDKQSPTMTLIYDENGQLLWAQRDVPWLMKMIQPDWLKSNGFHEIEADVNDTSLLLSGDHSIQQQLQEVREDDDDAEMTHSVAVNVYPATSRMPKLTIVVVDTIPVELKSSYMVWSWFIYVLSANLLLVIPLLWVAAWWSLRPIEALAKEVRELEEHNRELLNPATTRELTSLVRNLNRLLKSERERYDKYRTTLTDLTHSLKTPLXXLQXXLRSLRSEKMSVSDAEPVMLEQISRISQQIGYYLHRASMRGGTLLSRELHPVAPLLDNLTSALNKVYQRKGVNISLDISPEISFVGEQNDFVEVMGNVLDNACKYCLEFVEISARQTDEHLYIVVEDDGPGIPLSKREVIFDRGQRVDTLRPGQGVGLAVAREITEQYEGKIVAGESMLGGARMEVIFGRQHSAPKDE

In this experiment the parent is B1. The experiment can be described thus: enrichment ratio after two sorts for PhoP signalling (ratio (wild type AVST 3.29)); higher = more functional. As to conditions: with PhoP (E. coli).
SGEP: the enrichment ratio was ≤ 0.25. For INCT the value was ≤ 0.25; for NFHN, ≤ 0.25; for NMVN, ≤ 0.25.

In the case of DKLH, the enrichment ratio is ≤ 0.25. For PNLH the value was ≤ 0.25; for ANTA, 19.3; for ANTS, 21.1.

As for ANTG, the enrichment ratio turned out to be 1.58. As for ANTH, the enrichment ratio came out at 6.44. For ANTE the value was ≤ 0.25; for ANNK, 0.253; for ANTD, ≤ 0.25.

On to ANTC, for which the enrichment ratio was 63.

Take ANTR: the enrichment ratio is ≤ 0.25. For ANTI, the enrichment ratio is 11.4. For ANTK the value was ≤ 0.25. For ANFC the value was ≤ 0.25. On to MYDG, for which the enrichment ratio is ≤ 0.25. For PVQS the value was ≤ 0.25; for RRVW, ≤ 0.25; for HRAN, ≤ 0.25. For KEHR the value was ≤ 0.25; for SANM, 9.22.

In the case of NAVG, the enrichment ratio was ≤ 0.25.

For EVLL, the enrichment ratio was ≤ 0.25. KQMR: the enrichment ratio was ≤ 0.25.

As for YTIQ, the enrichment ratio is ≤ 0.25.

With KYIQ, the enrichment ratio is ≤ 0.25. In the case of MEIQ it was 19.4; in that of SEIQ, 22.9.

In the case of SEIE, the enrichment ratio was ≤ 0.25. In the case of MDIQ it was 0.654; in that of STIQ, 14; in that of SEFQ, 6.8. Consider MMIQ, for which the enrichment ratio is ≤ 0.25. In the case of EGNN it was ≤ 0.25; in that of NRRY, ≤ 0.25. For the variant THCI, the enrichment ratio was 7.06. For ANVR the value was ≤ 0.25. For HNSH the value was ≤ 0.25. For HYAD the value was ≤ 0.25. Turning to LNEM, the enrichment ratio was ≤ 0.25. In the case of KKNT it was ≤ 0.25; in that of GTCN, 3.53.

With KECN, the enrichment ratio is ≤ 0.25. Consider FQCN, for which the enrichment ratio was ≤ 0.25. For TECN the value was 60.8; for FNCN, ≤ 0.25; for FCCN, ≤ 0.25. For SECN the value was 23.5; for SELN, 8.08. In the case of SNCN it was 7.42; in that of FECN, 13; in that of GMCN, 13.6. Consider GMLN, for which the enrichment ratio is 0.729. For the variant KSEA, the enrichment ratio is ≤ 0.25. In the case of VGRD it was ≤ 0.25. For RFAS the value was ≤ 0.25; for LNVE, ≤ 0.25. In the case of GWCA it was ≤ 0.25.

With ACRC, the enrichment ratio was ≤ 0.25. Take RCNS: the enrichment ratio is ≤ 0.25. In the case of FSFI it was 0.694; in that of IGKY, ≤ 0.25; in that of SSNS, 0.835. For TCCN the value was 17.6. For QECN the value was 9.04; for VECN, ≤ 0.25; for NECN, ≤ 0.25. As to FEWI, the enrichment ratio is ≤ 0.25. In the case of FELN it was 13.7; in that of MECN, 12.6; in that of DCCN, ≤ 0.25.

For the variant FELA, the enrichment ratio was 2.53. In the case of MPYN it was ≤ 0.25; in that of DKHY, ≤ 0.25; in that of CHTM, ≤ 0.25. In the case of NPDP it was ≤ 0.25; in that of DDIR, ≤ 0.25. For QAWS the value was 18.4; for KAWL, ≤ 0.25. As to QAWL, the enrichment ratio turned out to be 19.9.

In the case of NAWL, the enrichment ratio is ≤ 0.25. For QAWI the value was ≤ 0.25; for QAWM, 10.8. In the case of NGDG it was ≤ 0.25; in that of NCII, ≤ 0.25. In the case of YKNN it was ≤ 0.25; in that of GHVH, ≤ 0.25; in that of HGGE, ≤ 0.25.

As for LYYP, the enrichment ratio was ≤ 0.25. For LFEG the value was ≤ 0.25. SESY: the enrichment ratio is 25.4.

GVSY: the enrichment ratio is ≤ 0.25. For the variant YTSY, the enrichment ratio was ≤ 0.25. Regarding KQSY, the enrichment ratio is ≤ 0.25. GEEY: the enrichment ratio was ≤ 0.25. In the case of SRSY it was ≤ 0.25; in that of QESY, ≤ 0.25. For TESY the value was 23.2; for GESY, 12.8. For SQSY the value was 8.96; for NESY, ≤ 0.25; for STSY, 11.6. With HTRW, the enrichment ratio was ≤ 0.25. For TYTW the value was ≤ 0.25.

Regarding RVSE, the enrichment ratio was ≤ 0.25. In the case of PWWY it was ≤ 0.25; in that of GELC, 8.26.

Take IGYI: the enrichment ratio is ≤ 0.25.

For YYAS, the enrichment ratio is ≤ 0.25. In the case of SNSY it was 12.8; in that of MESY, 14.8. For KYSY the value was ≤ 0.25; for SPSY, ≤ 0.25; for MMSY, 2.46. With MKSY, the enrichment ratio is ≤ 0.25.

Take SMSY: the enrichment ratio is 11.4. For NMSY the value was ≤ 0.25; for SDSY, ≤ 0.25; for HYIP, ≤ 0.25. On to DCSH, for which the enrichment ratio is ≤ 0.25. For VCML the value was 10; for KCML, ≤ 0.25; for YYML, ≤ 0.25. For the variant YCNL, the enrichment ratio was ≤ 0.25. In the case of YCML it was 12.7; in that of TCML, 16.7. Turning to FPML, the enrichment ratio is ≤ 0.25. In the case of TYML it was 0.784; in that of QPML, ≤ 0.25. For YTML, the enrichment ratio was 5.16.

As for FTML, the enrichment ratio amounted to 12.

With FCML, the enrichment ratio turned out to be 21.1. For ILLC the value was ≤ 0.25; for TKRF, ≤ 0.25; for EMVN, ≤ 0.25. In the case of VCYH, the enrichment ratio was ≤ 0.25. On to HYMK, for which the enrichment ratio was ≤ 0.25. For KEFY, the enrichment ratio is ≤ 0.25. For LSFV, the enrichment ratio was determined as 5.15.

For SLYE, the enrichment ratio was ≤ 0.25. Turning to NVML, the enrichment ratio was ≤ 0.25.

On to FVML, for which the enrichment ratio amounted to 13.2. Regarding TVML, the enrichment ratio amounted to 1.47. For EIFI the value was ≤ 0.25. For NLQN the value was ≤ 0.25; for IMRF, ≤ 0.25; for CDCR, ≤ 0.25. VECR: the enrichment ratio is ≤ 0.25. For TCCR the value was 13.1; for TCKR, ≤ 0.25; for TEKR, ≤ 0.25.

On to TECR, for which the enrichment ratio was 16.3. In the case of QFGW it was ≤ 0.25; in that of KPGY, ≤ 0.25.

For KAWY, the enrichment ratio is ≤ 0.25. With VNCT, the enrichment ratio was found to be 1.24. In the case of MEFD it was ≤ 0.25; in that of WICH, ≤ 0.25. Take NQCH: the enrichment ratio is ≤ 0.25. For AHCH the value was 2.08; for TGCH, 10.6; for AQTH, ≤ 0.25. In the case of RGCH, the enrichment ratio is ≤ 0.25. In the case of AQCH it was 32.7; in that of AGCH, 11.6; in that of AICH, 15.1. For MICD the value was ≤ 0.25; for EHIV, ≤ 0.25.

For the variant FHVI, the enrichment ratio was ≤ 0.25. In the case of GTWL, the enrichment ratio is ≤ 0.25. In the case of IFFD, the enrichment ratio was ≤ 0.25. For KVLP the value was ≤ 0.25; for LFKL, ≤ 0.25. For ATLI the value was 15.7; for ATLT, 10.2; for SPLI, ≤ 0.25.

Turning to ATLS, the enrichment ratio was determined as 10.6. In the case of SILI it was 4.12. In the case of SQLI it was 11.8; in that of STLI, 12.4.

On to KYLI, for which the enrichment ratio was ≤ 0.25.

As to DPLI, the enrichment ratio is ≤ 0.25.

Turning to FTLI, the enrichment ratio was 10.3. In the case of YTLI it was 12.8; in that of QPLI, ≤ 0.25. For SDYI the value was ≤ 0.25; for CPPL, ≤ 0.25. In the case of LICH it was ≤ 0.25; in that of GFMC, ≤ 0.25. For RVDS, the enrichment ratio was ≤ 0.25. For INFA the value was ≤ 0.25; for TVQC, 4.14.
